# The source made the active and inactive calls. The rule behind the calls is not given here.
# Target: Proto-oncogene tyrosine-protein kinase Src (Homo sapiens) (UniProt P12931)
# Assay: ABL/SRC IC50 fold difference, recombinant kinases – biochemical, recombinant kinase panel, profiling panel (AID 1224917)
# Conditions: 33P substrate incorporation, hits give high values
# Sequence of Proto-oncogene tyrosine-protein kinase Src (Homo sapiens) (P12931 whole entry, looked up): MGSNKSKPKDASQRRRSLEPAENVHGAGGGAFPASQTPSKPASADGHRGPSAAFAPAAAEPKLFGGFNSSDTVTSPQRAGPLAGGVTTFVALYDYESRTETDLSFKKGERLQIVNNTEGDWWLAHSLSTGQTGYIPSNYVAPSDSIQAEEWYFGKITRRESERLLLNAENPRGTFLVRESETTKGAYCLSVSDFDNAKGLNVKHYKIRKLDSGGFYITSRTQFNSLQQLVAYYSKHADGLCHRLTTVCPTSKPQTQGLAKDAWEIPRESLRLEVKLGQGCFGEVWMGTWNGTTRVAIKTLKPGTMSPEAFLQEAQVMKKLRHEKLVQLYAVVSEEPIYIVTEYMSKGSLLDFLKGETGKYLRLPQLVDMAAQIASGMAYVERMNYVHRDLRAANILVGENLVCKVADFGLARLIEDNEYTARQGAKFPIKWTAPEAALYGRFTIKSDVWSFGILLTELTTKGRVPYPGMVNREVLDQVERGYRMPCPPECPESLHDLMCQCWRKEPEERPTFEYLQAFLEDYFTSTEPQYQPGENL
structure (smiles),measurement,value
COc1cc(-c2nn(CCN3CCC(N(C)C)CC3)c3ncnc(N)c23)ccc1NC(=O)OC(C)(C)C,selectivity fold (ABL/SRC IC50),> 950 (active)

# Source: PubChem BioAssay AID1224917
